Where “and” joins values, the source holds several entries; their conditions need not be identical. Identical values can stand only once. The whole screen tested about 390,000 compounds, of which about 4,700 (1.2%) were called active. Entries that show only a call come without a potency. Roughly 4% stayed inconclusive and do not appear here. The sample holds actives, similar compounds and a random draw of the others, so the mix is not that of the screen. Calls come from the whole dose curve; as a rule, active = well fitted inhibition curve with a large enough effect; inconclusive = small, poorly fitted or top-dose-only effect, or another doubt; inactive = no such curve, though single readings can be large or run the other way. Where a structure was tested more than once in an assay, its records may differ in their call.
What follows are compounds tested against DNA polymerase eta (Homo sapiens) (UniProt Q9Y253) (assay: qHTS for Inhibitors of Polymerase Eta). Settings: recombinant Pol eta, fluorescent DNA replication assay; series mostly up to 114 µM.
Chain of DNA polymerase eta (Homo sapiens) (Q9Y253 whole entry, looked up): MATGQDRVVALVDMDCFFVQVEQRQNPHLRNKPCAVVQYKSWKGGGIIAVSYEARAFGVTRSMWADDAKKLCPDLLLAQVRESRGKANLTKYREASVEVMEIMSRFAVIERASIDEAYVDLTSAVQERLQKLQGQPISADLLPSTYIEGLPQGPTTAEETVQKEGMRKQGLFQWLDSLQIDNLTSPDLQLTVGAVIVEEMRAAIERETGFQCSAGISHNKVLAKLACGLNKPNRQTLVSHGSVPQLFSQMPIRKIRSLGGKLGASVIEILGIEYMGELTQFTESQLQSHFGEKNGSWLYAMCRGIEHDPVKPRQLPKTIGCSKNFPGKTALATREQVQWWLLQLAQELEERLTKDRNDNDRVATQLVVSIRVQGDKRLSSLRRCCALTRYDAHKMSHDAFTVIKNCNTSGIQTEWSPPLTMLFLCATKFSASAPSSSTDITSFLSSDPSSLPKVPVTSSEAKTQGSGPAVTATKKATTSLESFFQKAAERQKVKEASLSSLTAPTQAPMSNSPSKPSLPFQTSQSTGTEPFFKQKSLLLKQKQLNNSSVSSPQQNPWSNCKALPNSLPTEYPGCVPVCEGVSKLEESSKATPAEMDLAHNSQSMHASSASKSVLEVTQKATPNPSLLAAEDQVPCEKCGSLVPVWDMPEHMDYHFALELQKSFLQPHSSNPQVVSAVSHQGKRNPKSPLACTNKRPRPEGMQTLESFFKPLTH
Method in brief: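 Pol eta (10 nM) was preincubated with compounds for 15 min at room temperature, after which fluorescent replication substrate (50 nM final) was added to start the reaction. Fluorescence was read kinetically at 0 and 10 min.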
O=C(CSc1oc(-c2ccccc2)nc1S(=O)(=O)c1ccc(Br)cc1)NC1CCCCC1 was tested, and the Potency was “inactive”.
COc1ccccc1NC(=O)C(=O)c1cc(C)n(-c2ccccc2F)c1C was tested, and the Potency was “inactive”.
O=C(O)CN1c2cccc3cccc(c23)S1(=O)=O was tested, and the Potency was 28.2 µM (active).
With Cc1ccc2c(c1)c1c(c(=O)n(-c3ccccc3)c(=O)n1CC(=O)c1ccc(Cl)cc1)n2C the Potency was “inactive”.
With CCc1ccc(C2C(C(=O)Nc3ccccc3)=C(C)Nc3c(C(=O)Nc4ccc(C)cc4)cnn32)cc1 (stereo not drawn) the Potency was “inactive”.
COc1cccc(-c2cc(C(=O)Nc3ccc(C)cc3)[nH]n2)c1 was tested, and the Potency was “inactive”.
C=CCNC(=S)N1CCN(CCN=Cc2c(C)[nH]n(-c3ccc([N+](=O)[O-])cc3)c2=O)CC1 was tested, and the Potency was “inactive”.
In the case of Cc1ccc(NS(=O)(=O)c2ccc(N/N=C/c3ccccc3OCC(=O)O)c([N+](=O)[O-])c2)c(C)c1, the Potency is reported as 70.8 µM (active).
For C=CCC1=C/C(=C\c2c(N)n3nc(CC(=O)N4CCOCC4)sc3nc2=O)C=C(OC)C1=O, the Potency was 31.6 µM (active).
For O=C1CC(c2nnc(Cc3ccc(Cl)cc3)o2)CN1c1ccccc1 (stereo not drawn), the Potency was “inactive”.
In the case of Cc1ccc(Cc2c(C)nc3nc(SCC(=O)NCCN4CCOCC4)nn3c2C)cc1, the Potency is reported as “inactive”.
With O=Cc1ccc(OCc2cn3ccccc3n2)cc1 the Potency was “inactive”.
For COc1ccc(OC)c(NC(=O)C2CCN(S(=O)(=O)c3ccc(C)cc3)CC2)c1, the Potency was “inactive”.
With Cc1oc(-c2ccccc2)nc1Cn1c(SCc2cccc(C(F)(F)F)c2)nc2cccnc21 the Potency was “inactive”.
In the case of CCOC(=O)c1c(S(=O)(=O)N2CCCC(C(=O)NCc3cccc(C)c3)C2)c(C)n(C)c1C (stereo not drawn), the Potency is reported as “inactive”.
For CCN(CC)CCOc1ccc2c(c1)C(=NNC(=O)c1ccccn1)c1cc(OCCN(CC)CC)ccc1-2, the Potency was 22.4 µM (active).
In the case of CN(C(=O)COC(=O)c1cc(-c2ccco2)nc2ccccc12)C1CCS(=O)(=O)C1 (stereo not drawn), the Potency is reported as 6.31 µM (active).
For Cn1c(=O)sc2cc(NS(=O)(=O)c3ccc(C(C)(C)C)cc3)ccc21, the Potency was “inactive”.
With Cc1ccc(CCNC(=O)c2ccc(CNS(=O)(=O)c3ccc(C)cc3)cc2)cc1 the Potency was “inactive”.
In the case of Cc1cc2nc(-c3ccc(NC(=O)c4cc5ccccc5o4)cc3)oc2cc1C, the Potency is reported as “inactive”.
Cn1c(SCC(=O)N2CCCc3ccccc32)ncc(C(=O)Nc2ccc(F)cc2)c1=O was tested, and the Potency was “inactive”.
In the case of CCN(CC)c1ccc(NS(=O)(=O)c2cc(-c3cc(C)no3)ccc2C)c(C)c1, the Potency is reported as “inactive”.
Cc1ccc(CNC(=O)C2CCN(S(=O)(=O)c3ccc4nc5c(c(C(=O)O)c4c3)CC(C)CC5)CC2)cc1 (stereo not drawn) was tested, and the Potency was “inactive”.
With Cc1ccsc1C(=O)NCCc1ccco1 the Potency was 22.4 µM (active).
With O=C(c1ccc(NS(=O)(=O)c2ccc3[nH]c(=O)[nH]c3c2)cc1)N1CCCCC1 the Potency was “inactive”.
For CN(C)C(CNC(=O)c1ccc(OCc2cn3ccccc3n2)cc1)c1ccco1 (stereo not drawn), the Potency was 39.8 µM (active).
In the case of O=C(CCc1ccccc1)NCc1ccc2c(c1)CCN2C(=O)c1ccccc1, the Potency is reported as “inactive”.
For COc1ccccc1CNS(=O)(=O)c1cc(Br)cc2c1N(C(C)=O)C(C)C2 (stereo not drawn), the Potency was “inactive”.
With Cc1ccc(CNC(=O)CCc2c(C)nc3c(c(C)nn3-c3ccccc3)c2C)cc1 the Potency was “inactive”.
With CCOc1ccc(Nc2nc(Cc3nnc(SCC(=O)NC4CCCC4)n3C)cs2)cc1 the Potency was “inactive”.
For Cc1c(C(=O)N(C)C)sc2c1c(=O)n(-c1ccc(F)cc1)c(=O)n2CC(=O)N(C)c1ccccc1, the Potency was “inactive”.
With CCOC(=O)Cc1csc(NC(=O)COc2ccc3c(C)cc(=O)oc3c2)n1 the Potency was 31.6 µM (active).
In the case of CC(C)Cn1c(=O)c2ccccc2n2c(CCC(=O)N3CCN(c4cccc(Cl)c4)CC3)nnc12, the Potency is reported as “inactive”.
COc1ccccc1OCC(=O)Nc1nnc2n1CCS2 was tested, and the Potency was “inactive”.
For CC(=O)OC1=C(C(C)=O)N(Cc2ccccc2)S(=O)(=O)c2ccccc21, the Potency was “inactive”.
In the case of Cc1ccc(C)c(NC(=O)CSC2=Nc3ccccc3N=C(c3ccc(F)cc3)C2)c1, the Potency is reported as “inactive”.
Cc1cccc(C(=O)NC(=S)N2CCN(c3ccc([N+](=O)[O-])cc3)CC2)c1 was tested, and the Potency was “inactive”.
Cc1cccc(C(=O)N2c3nc(-c4ccco4)nn3C3(CCCCC3)[C@@H]3CCCC[C@@H]32)c1 was tested, and the Potency was “inactive”.
In the case of CN(Cc1ccccc1)S(=O)(=O)c1ccc(F)c(C(=O)Nc2cccc(Cl)c2Cl)c1, the Potency is reported as “inactive”.
For O=C(O)c1ccc(NS(=O)(=O)c2ccc3c(c2)C(=O)c2cc(S(=O)(=O)Nc4ccc(C(=O)O)cc4)ccc2-3)cc1, the Potency was 39.8 µM (active).
With COc1ccc(OCCCC(=O)Nc2nnc(C3CCCO3)s2)cc1 (stereo not drawn) the Potency was “inactive”.
For O=C(CC1N=C2c3ccccc3N=C(SCc3ccc(F)cc3)N2C1=O)NCc1cccs1 (stereo not drawn), the Potency was “inactive”.
In the case of CO/N=C(\C(=O)N[C@@H]1C(=O)N2C(C(=O)O)=C(COC(C)=O)CS[C@H]12)c1csc(N)n1 (stereo in doubt), the Potency is reported as “inactive and 20 µM (active) and 28.2 µM (active)”.
Cc1nnc(SCC(=O)Nc2ccc(S(=O)(=O)Nc3ccc(Cl)nn3)cc2)s1 was tested, and the Potency was 20 µM (active).
CCOC(=O)c1c(NC(=O)/C(C#N)=C/c2ccccc2)sc2c1CCC2 was tested, and the Potency was “inactive”.
For COc1ccc(NC(=O)c2ccco2)cc1NC(=O)COc1ccc(C)c(C)c1, the Potency was 89.1 µM (active).
CC(=O)Nc1ccc2c3c(ccc([N+](=O)[O-])c13)CC2 was tested, and the Potency was “inactive”.
With COc1ccc(/C=C/c2noc(-c3ccccc3O)n2)cc1OC the Potency was “inactive”.
With COC(=O)c1ccc(NC(=O)CSc2n[nH]c(-c3ccccc3)n2)cc1 the Potency was “inactive”.
With COc1cc(C)ccc1OCCSc1nc2ccc(NC(=O)c3ccc(C)cc3)cc2s1 the Potency was “inactive”.
For N#Cc1ccc(OCC(=O)Nc2nc(-c3ccccn3)cs2)cc1, the Potency was 22.4 µM (active).
For Cc1ccc(N=C2NC(=O)/C(=C/C=C/c3ccco3)S2)cc1C, the Potency was 8.91 µM (active).
With CC(=O)c1ccc(N2CCN(C3C(=O)c4ccccc4N3C(C)=O)CC2)cc1 (stereo not drawn) the Potency was “inactive”.
With Cc1c(C(=O)NC2CCCCC2)oc2ccccc12 the Potency was “inactive”.
In the case of CCCCN(CC)CCCNC(=O)Cn1ncc2c([nH]c3ccc(C)cc32)c1=O, the Potency is reported as “inactive”.
In the case of C=C(C)C(=O)O[C@H]1C/C(C)=C\C(=O)/C=C(\C)[C@H](O)[C@@H]2OC(=O)C(=C)[C@@H]21, the Potency is reported as 20 µM (active).
For Cc1ccc(CSc2oc(-c3cccs3)nc2S(=O)(=O)c2ccc(C)cc2)cc1, the Potency was “inactive”.
For Cc1ccc(Cl)cc1-n1ncc2c(N3CCC(C(N)=O)CC3)ncnc21, the Potency was “inactive”.
With CCCCn1cc(S(=O)(=O)c2ccc(OCC)cc2)c(=O)c2cc(OC)c(OC)cc21 the Potency was “inactive”.
In the case of COc1ccccc1OC(C)C(=O)Nc1ccc(S(=O)(=O)Nc2nccs2)cc1 (stereo not drawn), the Potency is reported as “inactive”.
CC1=C(C)C(=O)OC(C(C)C2CCC3C4CC=C5CC(OC6OC(COC7OC(CO)C(O)C(O)C7O)C(O)C(O)C6O)CC(O)C5(C)C4CCC23C)C1 (stereo not drawn) was tested, and the Potency was “inactive”.
With NC(=O)[C@H]1CC2(CC(c3cccc(NC(=O)[C@H]4CCC(=O)N4)c3)=NO2)CN1C(=O)c1ccccc1C(=O)c1ccccc1 (stereo partly drawn) the Potency was “inactive”.
For O=C(CN1c2ccccc2S(=O)(=O)c2ccccc21)Nc1cccc(C(F)(F)F)c1, the Potency was “inactive”.
In the case of Cc1ccc(Cl)cc1N1CCN(C(=O)c2cnc3c(-c4ccc(F)cc4)c(C)nn3c2C)CC1, the Potency is reported as “inactive”.
With COc1cccc(NC(=O)N(Cc2cn(C)c3ccccc23)C2CCCCCC2)c1 the Potency was “inactive”.
COc1ccc(Cl)cc1NC(=O)CCS(=O)(=O)c1ccc(Br)cc1 was tested, and the Potency was 20 µM (active).
For Cc1oc(-c2ccccc2F)nc1CN1CCC(C(=O)NCCc2ccc(Cl)cc2)CC1, the Potency was “inactive”.
For COc1ccc(CCNC(=O)c2cnc3sc(N4CCCCCC4)nn3c2=O)cc1OC, the Potency was “inactive”.
In the case of COc1cc(NC(=O)COC(=O)c2ccc([N+](=O)[O-])s2)cc(OC)c1OC, the Potency is reported as 50.1 µM (active).
With O=C(Nc1cc(C(F)(F)F)ccc1Cl)c1nc2ccccc2nc1N1CCCCC1 the Potency was “inactive”.
With Cc1ccc(Cl)cc1NC(=O)C(C)n1nnc2sc(-c3ccccc3)cc2c1=O (stereo not drawn) the Potency was “inactive”.
For Cc1ccc(OCC(=O)Nc2ccc(OCc3cc(=O)n4c(C)csc4n3)cc2)cc1C, the Potency was “inactive”.
With O=C(O)C1=C(C(=O)O)C2CCC1C2 the Potency was 17.8 µM (active).
N=C1C(c2nc3ccccc3s2)=C(O)CN1NC(=O)c1ccc([N+](=O)[O-])cc1 was tested, and the Potency was 50.1 µM (active).
With Cn1c(=O)c2ccccc2n(CC(=O)Nc2ccc3c(c2)OCCO3)c1=O the Potency was “inactive”.
For Cc1cc(C)cc(NC(=O)CSc2oc(-c3ccccc3)nc2S(=O)(=O)c2ccc(Cl)cc2)c1, the Potency was “inactive”.
In the case of CCN(CC)c1nn2c(=O)c(C(=O)NCCc3ccccc3)cnc2s1, the Potency is reported as “inactive”.
COc1ccc(-c2ccnc(SCC(=O)N3CCOCC3)n2)cc1 was tested, and the Potency was “inactive”.
In the case of COc1ccc(CCNC(=O)c2ccc(CSCc3ccc(C)cc3)o2)cc1OC, the Potency is reported as “inactive”.
O=C(CN1CCN(c2ncc(C(F)(F)F)cc2Cl)CC1)Nc1ccc2c(c1)OCO2 was tested, and the Potency was “inactive”.
CCOC(=O)c1ccc(CSc2nnc3cc(C)c4ccccc4n23)cc1 was tested, and the Potency was “inactive”.
COc1cc(CN2CC(C)CC(C)C2)cc([N+](=O)[O-])c1O (stereo not drawn) was tested, and the Potency was “inactive”.
In the case of COc1ccccc1Nc1c2c(nc3ccc(NC(=O)/C=C/c4cc(OC)c(OC)c(OC)c4)cc13)CCCC2, the Potency is reported as “inactive”.
For Cc1csc2nc(COC(=O)c3ccc(NC(=O)COc4ccccc4F)cc3)cc(=O)n12, the Potency was “inactive”.
With COc1ccc(-c2nn(CC(=O)NC3CCCC3)c3c2cnc2ccc(F)cc23)cc1 the Potency was “inactive”.
In the case of CCOC(=O)c1c(SCC(=O)Nc2cccc(C)c2C)nc(=O)[nH]c1C, the Potency is reported as “inactive”.
For CC(=O)c1ccc(S(=O)(=O)N2CCC(Oc3ccc(-n4cnnn4)cc3)CC2)cc1, the Potency was “inactive”.
For O=C(CSc1nc(O)c(Cc2ccccc2)c(=O)[nH]1)Nc1nc2c(s1)CCCC2, the Potency was “inactive”.

Reference: PubChem BioAssay AID588591 (National Center for Advancing Translational Sciences (NCATS), 2011)
Potency is the fitted concentration of half-maximal effect.
